The record followed here is the supplement of paper PMC6555819.

Common to all, as to assay: PBM binding z-score (relative to random genomic background probes); higher = stronger binding; sequences stand for … in GC…GCGATTGACAGCGTAGAATGAAGG
Test [1] deals with FXR:RXRa (NR concentration 270 nM, RXRa partner concentration 90 nM). An outline of the steps:
(§1)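 Custom Agilent 4×180K protein-binding microarrays carried double-stranded probes. Their 34-nt variable regions held direct-repeat seeds, single-nucleotide variants, half-site ablations and random human genomic background sequences. Arrays were incubated 1 h with ligand-free nuclear receptor dimers in PBS pH 7.4, 2% milk, 0.02% Triton X-100, 1 mM DTT, 0.2 mg/mL BSA and 0.4 mg/ml salmon testes DNA. Antibodies against each partner (one per run) detected binding, and scanned fluorescence was regression-normalized. Binding z-scores use random background probes as reference.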

The test system of test [2] is LXRa:RXRa (NR concentration 270 nM, RXRa partner concentration 90 nM). An outline of the steps:
as §1

Test [3] deals with LXRa homodimer (NR concentration 270 nM). An outline of the steps:
as §1

The subject of test [4] is LXRb:RXRa (NR concentration 270 nM, RXRa partner concentration 90 nM). An outline of the steps: as §1
The test system of test [5] is LXRb homodimer (NR concentration 270 nM). An outline of the steps: as §1
In test [6] the test system is PPARa:RXRa (NR concentration 270 nM, RXRa partner concentration 90 nM). An outline of the steps:
as §1

In test [7] the test system is PPARg:RXRa (NR concentration 180 nM, RXRa partner concentration 90 nM). An outline of the steps: as §1
For test [8], the system named is PPARg:RXRa 270nM:90nM, anti-RXR (NR concentration 270 nM, RXRa partner concentration 90 nM). An outline of the steps:
as §1

For test [9], the system named is PPARg:RXRa 30nM:10nM, anti-RXR (NR concentration 30 nM, RXRa partner concentration 10 nM). An outline of the steps:
as §1

Test [10] deals with PPARg:RXRa 90nM:30nM, anti-RXR (NR concentration 90 nM, RXRa partner concentration 30 nM). An outline of the steps:
as §1

For test [11], the system named is PPARg:RXRa DBDmut IVT, anti-RXR (DBD mutation: RXRa K156A/R161A, NR concentration 270 nM, RXRa partner concentration 90 nM). An outline of the steps: as §1
Test [12] has as its system PPARg:RXRa IVT, anti-PPARg (NR concentration 270 nM, RXRa partner concentration 90 nM). An outline of the steps:
as §1

The test system of test [13] is PPARg DBDmut:RXRa IVT, anti-PPARg (DBD mutation: PPARg1 K132A/R137A, NR concentration 270 nM, RXRa partner concentration 90 nM). An outline of the steps: as §1
The subject of test [14] is PPARg DBDmut IVT, anti-PPARg (DBD mutation: PPARg1 K132A/R137A, NR concentration 270 nM). An outline of the steps:
as §1

The subject of test [15] is PPARg homodimer (NR concentration 180 nM). An outline of the steps: as §1
Test [16] concerns PXR:RXRa (NR concentration 270 nM, RXRa partner concentration 90 nM). An outline of the steps:
as §1

Test [17] has as its system PXR homodimer (NR concentration 270 nM). An outline of the steps:
as §1

The test system of test [18] is RARa:RXR (NR concentration 270 nM, RXRa partner concentration 90 nM). An outline of the steps:
as §1

The subject of test [19] is RARa homodimer (NR concentration 270 nM). An outline of the steps:
as §1

The test system of test [20] is RARb:RXRa (NR concentration 270 nM, RXRa partner concentration 90 nM). An outline of the steps: as §1

Regarding GCTTACGGGTAAAAGGTTATAGCATGAATAGAAT, the PBM binding z-score was 1.77 in test [1]; 2.73 in test [2]; 0.384 in test [3]; 2.57 in test [4]; 0.0166 in test [5]; 4.81 in [6]. In addition, the PBM binding z-score in test [7] is 7.24; in test [8] it was 7.67; in test [9] it was 6.08; in test [10] it was 8.3; in test [11], 1.1; in test [12], 3.12. Also, the PBM binding z-score in test [13] was found to be 0.792; in test [14], 0.799; in [15] it was 1.62; in [16] it was 2.36; in test [17] it was 0.623; in test [18], 3.75. For the same sequence, the PBM binding z-score in test [19] is 0.86; in [20] it was 1.98.

For the sequence GCTTGTAGATCCAGGTTAAGAAAGACTAAGCTAA, the PBM binding z-score was -0.143 in test [1]; -0.0321 in test [2]; -0.394 in [3]; -0.191 in test [4]; -0.462 in [5]; 0.491 in test [6]. Also, the PBM binding z-score in test [7] is -0.204; in test [8] it was 0.0602; in test [9] it was -0.441; in [10], -0.11; in test [11], 1.08; in test [12], 0.859. Further, the PBM binding z-score is 0.236 in test [13]; -0.304 in [14]; 0.202 in test [15]; -0.27 in test [16]; -0.237 in [17]; 0.118 in [18]. The PBM binding z-score was found to be 0.241 in [19] and 0.0746 in test [20].

Take CAAACTAGGTCAGGGTCAAAGTCGGTTTGTGCCA: the PBM binding z-score in test [1] came to 5.97; in test [2] it was 4.32; in test [3], 1.32; in test [4] it was 4.16; in [5] it was 0.645; in [6], 6.05. For the same sequence, the PBM binding z-score in test [7] was 9; in test [8], 7.43; in test [9], 5.39; in test [10], 7.73; in test [11] it was 8.32; in test [12], 8.36. In addition, the PBM binding z-score in test [13] came out at 4.34; in test [14] it was 3.17; in [15] it was 4.2; in test [16], 4.81; in test [17], 1.33; in test [18], 5.35. In addition, the results for the PBM binding z-score in test [19] and in test [20] were 1.42 and 4.47, respectively.

Take ACAGACAGGTGAGTGAAGGCAACTCAGCTGGACG: the PBM binding z-score was -0.0161 in test [1]; -0.412 in [2]; -0.593 in test [3]; -0.733 in [4]; -0.607 in test [5]; -0.0544 in test [6]. Also, the PBM binding z-score in test [7] is 0.543; in test [8] it was -0.0793; in test [9], -0.458; in test [10], -0.591; in [11], 0.534; in test [12], 0.283. The PBM binding z-score in [13] was 0.108; in [14], -0.0836; in test [15] it was -0.372; in test [16], -0.299; in [17] it was -0.329; in test [18] it was -0.0789. Further, the PBM binding z-score in test [19] was -0.354; in test [20], 0.403.

Take CTCGAAAGTTCGTGCTCAGGTGAGTATACCAAAC: the PBM binding z-score was 0.841 in test [1]; 1 in [2]; 0.162 in test [3]; 1.03 in test [4]; -0.134 in test [5]; 1.39 in test [6]. Besides, the PBM binding z-score in test [7] is -0.262; in [8], 0.502; in test [9], 0.0705; in test [10], 0.433; in test [11], -0.18; in [12] it was 0.443. The PBM binding z-score in [13] is -0.211; in test [14], 0.0374; in test [15], 0.564; in [16] it was 1.4; in [17] it was 0.241; in test [18], 1.64. The PBM binding z-score in [19] was -0.0689; in test [20], 2.06.

With GGTACGAGGGCATTCGAGTTGATAGCATGGCGAT, the PBM binding z-score in test [1] was 1.45; in test [2], 1.69; in test [3] it was -0.269; in test [4], 0.123; in test [5], -0.742; in test [6], 0.926. The PBM binding z-score in [7] is 0.726; in test [8], 0.262; in [9], -0.638; in test [10] it was 0.0723; in test [11], 1.41; in test [12], 1.41. Moreover, the PBM binding z-score is -0.377 in test [13]; -0.67 in [14]; -0.0678 in [15]; 3.64 in test [16]; 1.73 in test [17]; 0.568 in test [18]. Moreover, the PBM binding z-score is -0.0392 in [19] and 1.95 in test [20].

In the case of AATACAGGGTTACTAGGCCAGAGTAGGTACGAAT, the PBM binding z-score is 0.737 in [1]; 1.26 in test [2]; 0.201 in [3]; 1.17 in test [4]; 0.122 in test [5]; 3.39 in test [6]. In addition, the PBM binding z-score stood at 4.79 in test [7]; 4.22 in test [8]; 1.52 in test [9]; 3.29 in [10]; 2.82 in [11]; 4.59 in [12]. The PBM binding z-score in test [13] was 1.84; in test [14], 1.12; in [15], 1.19; in test [16], 0.457; in test [17] it was 0.173; in [18], 0.852. For the same sequence, the PBM binding z-score in test [19] came out at 0.718; in test [20], 1.38.
